Screen size: about 300,000 compounds; about 2,700 (0.9%) were called active.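 How the source made its calls: active means mean inhibition of at least 30% with at least half of replicates also reaching 30%; inconclusive means no clear call, values can overlap the other calls; inactive means the rest.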 Many of the other results were omitted from the sample, so actives are more common in it than they were.
What follows are compounds tested against Golgi-associated PDZ and coiled-coil motif-containing protein (Homo sapiens) (UniProt Q9HD26) (assay: untagged CAL PDZ binding inhibitors, primary screen, biochemical, fluorescence polarization, HTS (AID 602252;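 further: 0% = DMSO neutral control and 100% = excess unlabeled competitor peptide PRC23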)). Conditions: purified CAL PDZ, TMR-peptide fluorescence polarization, 1 h; at 24.9 µM; stronger effect = higher value.

inhibition, active:
O=C(CNC(=O)c1ccccc1F)c1ccc(Br)cc1 57.3%
CCOC(=O)c1c(NC(=S)NC(=O)c2ccco2)sc2c1CCCC2 58.9%
Cc1c(Cl)cccc1NC(=S)NCc1ccc2c(c1)OCO2 51.1%
CC(=O)NC(=S)Nc1ccc(NC(=S)NC(=O)c2ccc([N+](=O)[O-])cc2)cc1 56.3%
C=Cn1c(C(=O)O)ccc1-c1ccc(OC)cc1 37.7%
Cc1nc(N)[nH]c(=O)c1Oc1cccc(C(F)(F)F)c1 71.1%
O=[N+]([O-])c1ccc(C=NN=Cc2ccc([N+](=O)[O-])cc2)cc1 76.3%
CCc1cccc(C)c1NC(=O)COC(=O)CC1CCCC1 31.1%
CC(C)(C)c1nnc2sc(SCC(O)=C(C#N)c3nc4ccccc4[nH]3)nn2c1=O 43.7%
Cc1c(C(N)=O)sc2ncn(CCOc3ccccc3)c(=O)c12 40.6%
COc1ccccc1CNC(=O)C1CCN(S(=O)(=O)c2ccc3c(c2)OCCO3)CC1 80.2%
Fc1ccc(-c2ccc(CNCc3ccccn3)o2)cc1Cl 52.7%
CSc1ccccc1NC(=O)c1cc(Cl)sc1Cl 35%
Cc1[nH]n(-c2ccc([N+](=O)[O-])cc2)c(=O)c1C=NCCN1CCN(C(=O)c2ccccc2F)CC1 51.8%
Cn1c(=O)c(C(=O)Nc2ncccn2)c(O)c2ccccc21 35%
O=C(CNC(=O)c1ccccc1F)OCC(=O)c1c[nH]c2ccccc12 53.7%
CC1(C)CCSC(/C=C/c2ccccc2)=N1 76.1%
Cc1ccc(NC(=S)N2CCCC(c3ccccc3)=N2)cc1 38.9%
Oc1ccc(-c2nc3ccccc3nc2-c2ccc(O)cc2O)c(O)c1 89%

inhibition, inactive:
N#C/C(=C(/O)COc1cccc2ccccc12)c1nc2ccccc2[nH]1 -1.44%
Cc1csc(SCC(=O)N(c2ccccc2)C(C)C)n1 -3.25%
CN(Cc1ccccn1)Cc1nc(-c2ccc(Cl)cc2)no1 -1.29%
O=C(Nc1nnc(-c2ccccc2)o1)c1cccc(S(=O)(=O)N2CCOCC2)c1 7.28%
O=S(=O)(c1ccc(OCC(O)CN2CCN(c3ccccc3Cl)CC2)cc1)N1CCOCC1 (stereo not drawn) -2.34%
Cc1nc2ccc(NC(=O)c3cccc(S(=O)(=O)N4CCOCC4)c3)cc2s1 -4.38%
N#CC1=C(N)Oc2cc(N)ccc2C1c1ccccc1 (stereo not drawn) 2.39%
O=C(O)c1cccc(S(=O)(=O)Nc2ccc(O)cc2Sc2nc3ccccc3s2)c1 -1.01%
O=C(Nc1ccccc1)/C(=C\c1ccco1)NC(=O)c1ccco1 -6.57%
CC(=O)OC1CCC2(C)C(=CCC3C4CC(=O)N(O)C(=O)C4(C)CCC32)C1 (stereo not drawn) -3.51%
Cc1ccc(S(=O)(=O)N2C[C@@H]3CCCC[C@@H]3[C@@H](C)[C@H]2c2cn(Cc3ccccc3)c3ccc(F)cc23)cc1 -5.03%
OCCC1CN(Cc2ccc3nsnc3c2)CCN1C1CCCC1 (stereo not drawn) 2.19%
CN(C(=O)CSc1nnc(Nc2ccccc2)s1)C1CCS(=O)(=O)C1 (stereo not drawn) -5.88%
CCCCNC(=O)C(C)N(CCN(C)C)C(=O)CCCCCN1C(=O)NC(c2ccc(Cl)cc2)C(C(=O)OCc2ccccc2)=C1C (stereo not drawn) -7.11%
NS(=O)(=O)c1ccc(CNC(=O)c2cccc(S(=O)(=O)N3CCc4ccccc43)c2)cc1 -0.134%
CC(C)CNS(=O)(=O)c1ccc(CCC(=O)NCc2ccc(Cl)cc2)cc1 0.426%
O=C(N[C@H]1C/C=C\C(c2cccc(F)c2)N(Cc2ccccc2)C(=O)C1)OCC1c2ccccc2-c2ccccc21 (stereo partly drawn) -1.43%
COc1cc(C2c3cc4c(cc3C(O)C3COC(=O)C23)OCO4)cc(OC)c1OC (stereo not drawn) -1.27%
COC[C@@H]1NS(=O)(=O)c2ccc(Br)cc2O[C@H]1c1ccccc1 -7.2%
COc1ccc2[nH]c3c(c2c1)CCN1C(=O)C(CC(=O)NCCc2ccccn2)C[C@H](C(=O)N2CCOCC2)[C@@]31C (stereo partly drawn) -8.9%
O=C(OCC(=O)N1CCN(c2ccccc2)CC1)c1ccc([N+](=O)[O-])s1 4.92%
COc1ccc(CN2C(CC(=O)Nc3cccnc3)c3ccc(C(F)(F)F)cc3S2(=O)=O)cc1 (stereo not drawn) -6.01%
COc1cc(/C=C/C(=O)OCC(=O)c2ccccc2)cc(OC)c1OC -8.15%
O=C1N[C@@H](c2ccccc2)COC(=O)[C@H](Cc2ccc(F)cc2)C/C=C\C[C@@H]1CC(=O)N(CCO)Cc1ccccc1 2.21%
O=C(COc1ccccc1F)Nc1nc(-c2ccccn2)cs1 -7.77%
COC(=O)c1ccc(NCc2cc(O)ccc2O)cc1 0.712%
NC(=O)CSc1nnc(NC(=O)c2ccc3ccccc3c2)s1 -4.05%
CC(=O)Nc1ccc(S(=O)(=O)NCC(=O)OCC(=O)c2ccc[nH]2)cc1 -5.59%
CCOC(=O)c1sc(NC(=O)c2cc(S(=O)(=O)N3CCOCC3)ccc2C)nc1C -2.78%
Cc1cccn2c(=O)c(/C=C(\C#N)S(=O)(=O)c3ccc(Cl)cc3)c(N3CCC(C(N)=O)CC3)nc12 3.73%
O=C(Nc1cccc(-c2nnc(-c3ccccc3)o2)c1)C1CCCO1 (stereo not drawn) -1.93%
Cc1cccc(NC(=S)N2CCC(C(=O)c3ccc(F)cc3)CC2)c1 -2.74%
Cc1ccccc1OC/C(O)=C(\C#N)c1nc2ccccc2[nH]1 4.87%
Cc1cccc(C(=O)N[C@H](C(=O)NCc2cccs2)C(C)C)c1 -0.924%
CC(=O)CSc1nc(CCc2ccccc2)c(C#N)c(=O)[nH]1 -3.06%
CN(CCc1ccccc1)C(=O)c1cccc(NC(=O)Cc2cccc(NC(=O)C3CCCN(C(=O)C4CCC4)C3)c2)c1 (stereo not drawn) -1.08%
COc1ccc2c(CC(=O)Nc3nnc(C4CC4)s3)coc2c1 -1.76%
C=CCn1c(SCc2ccccc2)nc2c1c(=O)[nH]c(=O)n2C -10.1%
COc1ccc(/C=C2\SC(=N)N(c3ccc(F)cc3)C2=O)cc1 -1.62%
CC(=O)c1cccc(-c2ccc(CN3C(CC(C)C)C(=O)N(Cc4cn(CC5CCCCC5)nn4)CCS3(=O)=O)cc2)c1 (stereo not drawn) -1.77%
Cc1ccc(C(=O)NCCNC(=O)c2ccccc2)cc1 10.7%
COc1ccc(C2=Nn3c(nnc3-c3ccccc3OC)SC2)cc1OC1CCCC1 -2.41%
O=C(Nc1ccc(N2CCOCC2)cc1)c1ccc(-c2ccccc2[N+](=O)[O-])o1 -1.55%
COc1ccccc1C(CNC(=O)c1ccc(C)c(S(=O)(=O)N2CCCCC2)c1)N(C)C (stereo not drawn) -4.72%
O=C1NC(c2ccc(-c3ccccc3[N+](=O)[O-])o2)C(C(=O)c2ccc(Cl)cc2)C(O)(C(F)(F)F)N1 (stereo not drawn) -0.998%
C/C(=N/Nc1nc(-c2ccccc2)c(CC(=O)O)s1)c1ccccc1 2.17%
CCn1c(-c2ccncc2)n[nH]c1=S -0.231%
CN(C(=O)c1cccc(NC(=O)Cc2ccc(NC(=O)C3CCCN(C(=O)C4CCCC4)C3)cc2)c1)C1CCC1 (stereo not drawn) 4.34%
Fc1ccccc1-c1cc2cc3c(cc2cn1)OCO3 -3.15%
CN(CCc1ccccc1)C(=O)c1cccc(NC(=O)Cc2ccc([N+](=O)[O-])cc2)c1 0.702%
CC(=O)Nc1ccc(C(=O)Nc2cc(S(=O)(=O)N3CCOCC3)ccc2N2CCOCC2)cc1 -4.08%
COc1cccc(-n2c(SCC(=O)NC3CCS(=O)(=O)C3)nc3ccccc3c2=O)c1 (stereo not drawn) -4.98%
CN(Cc1nc2ccc(F)cc2[nH]1)Cc1nc(CC2CC2)no1 -5.2%
O=C(CSc1nnc(CN2CCCC2)n1-c1ccc(F)cc1)c1ccc2c(c1)OCO2 -2.04%
COc1cc(/C=C/C(=O)Nc2ccc(OC)c(S(=O)(=O)N3CCOCC3)c2)ccc1OCC#N -3.83%
CN(C)S(=O)(=O)c1cccc(NC(=O)COc2ccc3ccccc3c2)c1 -3.42%
O=C1c2oc3ccccc3c(=O)c2C(c2cccc(O)c2)N1c1ccccn1 (stereo not drawn) -1.77%
O=[N+]([O-])c1ccc(NS(=O)(=O)c2ccccc2)c(Cl)c1 -10.2%
CC[C@@H]1CCCCc2ccccc2[C@@H](C(=O)C[C@H](O)CC(C)=O)OC1=O 1.2%
CCN(CC)CCCNC(=O)c1ccc2c(=O)n(Cc3ccc4c(c3)OCO4)c(=S)[nH]c2c1 -3.92%
CCOC(=O)C1CCCN(C(=O)C2CCN(S(=O)(=O)c3ccc(Cl)c(C(F)(F)F)c3)CC2)C1 (stereo not drawn) -2.17%
CC(NCCO)C(=O)C12CC3CC(CC(C3)C1)C2 (stereo not drawn) 4.83%
Cc1ccc(S(=O)(=O)CCC(=O)OCC(=O)N(C)Cc2ccccc2)cc1 -0.906%
CCN1CCC(O)(/C=C/c2ccc(C)cc2)C(C(=O)/C=C/c2ccc(C)cc2)C1 (stereo not drawn) 8.48%
Cc1ccc2nc(C)cc(N/N=C/c3ccc(F)cc3)c2c1 -0.859%
O=C(NCc1nnc(SCC(=O)N2CCCCCC2)o1)c1ccc(F)cc1 -2.96%
O=C(NCCCc1ccccc1)C1CCC(=O)N(CCc2ccc(Cl)cc2)C1 (stereo not drawn) -3.25%
Cc1ccc(S(=O)(=O)N(C)c2ccc(OCC(=O)NC3=NCCS3)cc2)cc1 -1.61%
CCCN(CC(=O)NC(=O)NC1CCCCC1)CC(=O)Nc1cc(Cl)ccc1Cl -3.68%
O=[N+]([O-])c1cccc(S(=O)(=O)NCc2ccccn2)c1 -3.81%
COc1ccc(C(=O)Nc2cccc(/C=C(/CCC(=O)O)c3nc4ccccc4s3)c2)cc1 -1.62%
COCCNC(=O)C1CCN(S(=O)(=O)c2ccc3c(c2)OCCO3)CC1 -1.23%
O=c1c(Cl)c(NC2CC2)cnn1-c1ccccc1 -0.978%
O=C1OC(Oc2ccc(Br)cc2)(c2ccccc2)c2ccccc21 (stereo not drawn) -1.95%

From PubChem BioAssay AID602252 (Broad Institute, 2012)
